HT1080NT lethal – kills 2HG-producing HT-1080-NT fibrosarcoma cells | HT-1080-NT fibrosarcoma viability, CellTiter-Glo ATP luminescence, 48 h | Potency, µM (doses to about 46.1 µM), for inactives: at the highest dose activity, negative = less viability, usual class: cytotoxic | 360,000 compounds, 1.6% hits | AID 686970;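 further: NT is the 2HG producing partner of a matched IDH1 knockdown line; potency means the concentration at half of the fitted maximal effect; 0% = DMSO-treated cells and -100% = media-only wells without cells; nearly all actives have a fitted effect of over 55% in size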
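HT-1080-NT; 750 cells/well; 5% FBS RPMI; 48 h compound, 37 degrees C; CellTiter-Glo luminescence; curve fitting and curve-class assignment.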
uPA generation – cell surface uPA generation inhibition; AID 540303; Potency, µM (doses to about 38.3 µM), for the others: at the top dose activity change, negative = inhibition, usual class: inhibitors; cell surface uPA generation assay, qHTS; 330,000 compounds, 0.31% hits; active means well fitted inhibition curve with a large enough effect; inconclusive means small, poorly fitted or top-dose-only effect; inactive means no such curve, though single readings can be large or run the other way; tested in mouse RAW 264.7 cells; further: potency means the concentration at half of the fitted maximal effect; nearly all actives have a fitted effect of over 55% in size
IL-1B inflam inh – inflammasome signaling inhibition, IL-1 beta readout; activity change, % at 57.5 µM; AID 743279; THP-1 LPS/ATP IL-1B secretion, AlphaLISA, 16 h; stronger effect = lower value; 360,000 compounds, 4.7% hits; in the data active means activity change below about -50%; inconclusive means mostly about -30% to -49%
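THP-1 cells pretreated 1 hr with compounds (up to 57.5 uM final), then stimulated with LPS (250 ng/mL final) plus ATP (1.25 mM final); secreted IL-1B measured by AlphaLISA after 16 hr, decreased signal indicating inhibition.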
DT40 TDP1 no CPT – qHTS for Inhibitors of human tyrosyl-DNA phosphodiesterase 1 (TDP1): qHTS in cells in absence of CPT | 420,000 compounds, 15% hits | Potency, µM (highest dose often 46.2 µM), inactives show at the highest dose activity change, negative = growth inhibition, hits mostly inhibitors | DT40 Tdp1-/- hTDP1 cells, no CPT, ATP luminescence, 48 h | AID 686978, 2013; further: potency means the concentration at half of the fitted maximal effect; nearly all actives have a fitted effect of over 55% in size
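Chicken DT40 Tdp1-/- cells complemented with human TDP1, screened without camptothecin (DMSO vehicle only), 400 cells/well. Compounds pin-transferred, cells incubated at 37 °C for at least 48 hr. Growth read as ATP-dependent luminescence (CellTiter-Glo, 30 min at RT).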
TDP1 cell CPT – growth inhibition of DT40 Tdp1-/-;hTDP1 cells with camptothecin (screen for TDP1 inhibitors); chicken DT40 Tdp1-/-;hTDP1 cells + 20 nM CPT, ATP luminescence, 48 h; Potency, µM (doses to about 46.2 µM), for inactives: at the highest dose activity change, negative = growth inhibition, usual class: inhibitors; 420,000 compounds, 12% hits; further: potency means the concentration at half of the fitted maximal effect; nearly all actives have a fitted effect of over 55% in size
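Chicken DT40 Tdp1-/- cells stably complemented with human TDP1 were seeded at 400 cells/well in medium containing 20 nM camptothecin, exposed to pin-transferred compounds, and grown at 37 °C for at least 48 hr. Viability was read as ATP luminescence.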
HT1080 IDH1KD tx – toxicity to HT-1080 IDH1 knockdown cells (counter line) | AID 686971 | HT-1080 IDH1 knockdown viability, ATP luminescence, 48 h | Potency, µM (top dose mostly 46.1 µM), for the others: top-dose activity, negative = toxicity, usual class: cytotoxic | 360,000 compounds, 2% hits;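 further: potency means the concentration at half of the fitted maximal effect; 0% = DMSO wells and -100% = cell-free medium wells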
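Using the IDH1-knockdown HT-1080 line run in the same batch and compound series as the NT line, viability after 48 h at 37 °C was determined by CellTiter-Glo luminescence and expressed as % activity.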
Numbers without * were called inactive; i = inactive; ? = inconclusive; nt = no result shown; [ ] = dose if it differs, or a comment. Compounds with a hit are over-represented: about 19% of the library has one in this group of screens. Unless noted, the call rests on the fitted dose curve; in most records, active means well fitted curve in the direction sought with a large enough effect; inconclusive means small, poorly fitted or top-dose-only effect, or another doubt; inactive means no such curve, though single readings can be large; an effect the other way counts as inactive or inconclusive. Unless noted, on the % scale 0 is the no-effect control and ±100 the full control effect.

SMILES | HT1080NT lethal | uPA generation | IL-1B inflam inh | DT40 TDP1 no CPT | TDP1 cell CPT | HT1080 IDH1KD tx
CCCCNC(=O)C1(C)CCN1C(=O)c1ccccc1Br (stereo not drawn) | 17% | nt | ? | -5% | -1% | 4%
CC(NC(=O)c1ccco1)C(=O)N1CCN(c2cccc(C(F)(F)F)c2)CC1 (stereo not drawn) | -10%[9.24 µM] | 0% | 0 | 10µM* | 13µM* | -3%
CCOC(=O)c1[nH]c(C)c(CCC(=O)Nc2ccc(N(CC)CC)cc2C)c1C | nt | nt | nt | 21µM* | 23µM* | nt
O=C(OCC(=O)N1CCCCC1)c1c[nH]c2ccccc12 | -3% | -2% | 0 | -8% | -17% | -4%
CC(=O)c1ccc(OCCCC(=O)NC2CCCc3ccccc32)cc1 (stereo not drawn) | -2% | -4% | -1 | ? | ? | -10%
O=C(NC1CCCCC1)C(C1CC1)n1c(=O)c(-c2cc3ccccc3[nH]2)nc2ccccc21 (stereo not drawn) | ? | nt | -2 | ? | ? | -47%
CCO[C@@H]1OC(C(=O)N2CCN(Cc3ccc4c(c3)OCO4)CC2)=C[C@H](C2CCCCC2)[C@H]1CCCO | -16% | 1% | -60* | ? | 21µM* | -16%
CC(C)C1Cc2c(sc3c2c(=O)n(-c2ccccc2)c2n[nH]c(=S)n32)CO1 (stereo not drawn) | 4% | 15% | 14 | ? | ? | 0%
COc1cccc2c1cc1c(=O)n(CC(=O)N3CCN(c4cc(Cl)ccc4C)CC3)nc(C)n12 | nt | nt | nt | -22% | -15% | nt
Cc1cccc(Cc2cnc(NC(=O)CN3C(=O)/C(=C/c4ccccc4)SC3=S)s2)c1 | 6% | 0% | -4 | -4% | 4% | 2%
COc1ccc2[nH]c(=O)c(-c3nnn(-c4ccc(Cl)nc4)n3)cc2c1 | 1% | -8% | 14 | ? | 12µM* | 2%
CN(C)C(=O)c1ccc(-c2ccc3ncnc(N(C)Cc4ccco4)c3c2)cc1 | nt | nt | nt | ? | 5.8µM* | nt
Cc1cccc(C(=O)NCC(=O)OCc2cc(=O)n3nc(C)sc3n2)c1 | nt | nt | nt | 3% | -1% | nt
CS(=O)(=O)c1ccc(-c2csc(C(O)(c3ccccc3)C(F)(F)F)n2)cc1 (stereo not drawn) | -7% | nt | 1 | ? | ? | 0%
O=C(NC1CCCCC1)c1cc2nc(-c3ccco3)cc(C(F)(F)F)n2n1 | -1% | 5% | -6 | 18µM* | 21µM* | 2%
N#Cc1cccc(NC(=O)CNc2cc(S(=O)(=O)N3CCOCC3)ccc2N2CCCC2)c1 | -15% | 1% | ? | 23µM* | ? | -2%
COc1ccc(NC(=O)C(c2cc3ccccc3o2)n2c(=O)c(-c3cc4ccccc4[nH]3)nc3ccccc32)cc1 (stereo not drawn) | -18% | nt | 20 | ? | ? | -30%
Cc1ccc(C)n1-c1nnc(N2CCC(C(=O)NCCCN3CC(C)CC(C)C3)CC2)s1 (stereo not drawn) | -7% | -9% | 0 | -18% | ? | -16%
O=C(O)c1ccc(-c2sc(Nc3ccccc3)n[n+]2-c2ccc(F)cc2)cc1 | 0% | 5% | 31 | -8% | -1% | -2%
CC(C)Cc1nc(NCCN2CCOCC2)c(C#N)c2c1COC(C)(C)C2 | -5% | -2% | ? | 18µM* | ? | 0%
O=C(CN1C(=O)S/C(=C\C=C\c2ccccc2)C1=O)Nc1ccc(O)cc1 | 9% | -3% | -54* | ? | ? | 3%
Cc1[nH]c2ccc(F)cc2c1CCN(Cc1cccnc1)C(=S)Nc1ccccc1 | -8% | 12% | -11 | ? | -18% | -1%
O=C(c1ccc(S(=O)(=O)N2CCCCCC2)cc1)N(c1ccccn1)C1CCCCC1 | 4% | 8% | 20 | ? | ? | -16%
CC(=O)c1sc(N/N=C2\CC3CCC2(C)C3(C)C)nc1C (stereo not drawn) | 23µM* | -1% | 9 | ? | -29% | ?
CC1=Nc2ccccc2/C1=C/c1c(C)[nH]c2ccccc12 | ? | 0% | -72* | 16µM* | ? | ?
SMILES | HT1080NT lethal | uPA generation | IL-1B inflam inh | DT40 TDP1 no CPT | TDP1 cell CPT | HT1080 IDH1KD tx
Cc1cc(C)n(CCc2nc3c4ccccc4nc(N4CCN(c5ccccc5)CC4)n3n2)n1 | nt | nt | nt | 3.3µM* | 2.9µM* | nt
CCOc1ccccc1C(=O)NCC(=O)NNC(=O)c1csc(N2CCOCC2)n1 | -4% | nt | 39 | -65% | -88% | -6%
C=C1C[C@H](O[C@@H]2O[C@H](CO)[C@@H](O)[C@H](O)[C@H]2O)[C@@H]2[C@H](OC(=O)[C@H]2C)[C@H]2[C@H](C)[C@H](O)C[C@@H]12 | 11% | 6% | 24 | 2% | -19% | 6%
CC(C)(C)n1nnnc1C(c1cccs1)N(Cc1ccccc1)Cc1ccco1 (stereo not drawn) | -2% | -11% | -20 | 16µM* | ? | -21%
Cc1ccc(NC(=O)CSCC(=O)N2CCN(c3cccc(C(F)(F)F)c3)CC2)cc1 | 4% | -3% | -6 | 15µM* | ? | -2%
CCOCCOC(=O)c1[nH]c2c(c1C)C(=O)CC(c1ccc(OC)c(OC)c1)C2 (stereo not drawn) | ? | -2% | -26 | 13µM* | ? | ?
COc1ccc(/C=C2/NC(=O)N(Cc3ccccc3F)C2=O)cc1OC | 20% | 8% | 7 | ? | ? | 6%
COc1ccc2nc(-c3ccccc3)[nH]c(=O)c2c1 | 13% | 6% | -10 | -11% | 0% | 11%
Oc1ccccc1Nc1nc(NCC2CCCO2)c2ccccc2n1 (stereo not drawn) | -5% | -2% | -109* | 26µM* | 16µM* | -9%
CCOc1ccc(-c2nn3c(-c4cc(-c5ccccc5)n[nH]4)nnc3s2)cc1 | nt | nt | nt | 14µM* | 16µM* | nt
CCCCNC(=O)C1(C)CCC(=O)N1C1CCN(Cc2ccccc2)CC1 (stereo not drawn) | 19% | nt | -22 | 3% | 11% | 8%
Cc1ccc(C)c(N2CCN(c3nc4ccc(C)cc4nc3-n3nc(C)cc3C)CC2)c1 | nt | nt | nt | 9% | 4% | nt
CC(=O)c1c(C)[nH]c(C(=O)COc2ccc3ccc(=O)oc3c2)c1C | -2% | -6% | -10 | ? | ? | -8%
COc1c(F)c(F)c(C(=O)O)c(Nc2ccc(C)cc2C)c1F | 3% | 3% | 9 | -23% | 8% | 4%
Cc1ccc(/C=C2\SC(=S)N(CCCC(=O)NC3CCCC3)C2=O)cc1 | 10% | -3% | i | 18µM* | -22% | 25%
O=[N+]([O-])c1cccc(N=NNc2cccc([N+](=O)[O-])c2)c1 | 7% | nt | -30 | 18µM* | ? | 4%
Cc1ccc(C(=O)NNC(=O)COc2ccc(Cl)cc2C)o1 | 6% | 5% | -54* | ? | ? | 2%

Bioassay records from PubChem BioAssay.
